PABP polyA inh: PABP poly(A) RNA binding inhibitors, primary screen, biochemical, fluorescence polarization, uHTS; Polyadenylate-binding protein 1 (Homo sapiens), P11940; inhibition, % at 35 µM; 290,000 tested, 1% active;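 note: calls also rest on retests at 20 µM and on dose response follow-up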
PABP1 MLLE inh: inhibitors of PABP1 MLLE–PAM2 peptide binding, primary screen, biochemical, fluorescence polarization, FITC-PAM2, GST-MLLE | Polyadenylate-binding protein 1 (Homo sapiens), P11940 | inhibition, % at 20 µM | 360,000 tested, 0.36% active; in the data active = inhibition above about 35%, passing the limit was not always enough;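 note: plate controls were DMSO wells with GST-MLLE for no effect and wells lacking GST-MLLE protein for full effect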
PERK inhibitor: block of dimerizer-induced PERK translation repression, primary screen, PERK inhibitor project, CHO PERK-DD cells, SEAP luminescence, HTS. Eukaryotic translation initiation factor 2-alpha kinase 3 (Homo sapiens), Q9NZJ5. CHO PERK-DD fusion, SEAP luminescence translation reporter. inhibition, % at 5.6 µM. 220,000 tested, 0.17% active. AID 1416, 2008;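 active = inhibition above the mean inhibition of all tested compounds plus 3 SD, set separately per screening campaign, cut at about 2.9% in these data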;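 note: PERK kinase domain activated by AP20187 dimerizer at 100 nM; 0% = DMSO with dimerizer and 100% = rapamycin at 8.4 µM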
GRK2 aptamer HTS: compounds blocking aptamer binding on GRK2 – biochemical, human GRK2, bead flow cytometry, HTS, primary screen; 330,000 tested, 0.59% active; FAM-aptamer displacement from GRK2; Beta-adrenergic receptor kinase 1 (Homo sapiens), P25098; inhibition of aptamer binding, % at 10 µM;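 active = inhibition of aptamer binding above 40%, roughly 3 SD of noise, on plates passing a quality check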;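 note: median bead fluorescence of bound FAM aptamer so fluorescent compounds give negative values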
eIF4H inh: human eIF4H binding inhibitors, primary screen, translation initiation inhibitor project, biochemical, uHTS, fluorescence polarization | Eukaryotic translation initiation factor 4H (Homo sapiens), Q15056 | eIF4H fluorescence polarization binding assay | inhibition, % at 35 µM | 290,000 tested, 0.94% active | AID 2012, 2009;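 note: calls also rest on retests at 20 µM and on dose response follow-up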
GRK2 inh confirm: GRK2 aptamer-displacing inhibitors, retest, confirmation, biochemical, cherry pick 1, bead flow cytometry | shares compounds with GRK2 aptamer HTS | bead-bound GRK2, FAM-aptamer displacement | aptamer displacement, % at 10 µM | 2,000 tested, 4% active;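 active = aptamer displacement above 40%, near three times the noise of non-fluorescent compounds, on plates passing quality checks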;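 note: negative values mostly reflect intrinsic compound fluorescence rather than true enhancement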
Aptamer quench 1: quenches fluorescent RNA aptamer, GRK2 hit artifact; shares compounds with GRK2 aptamer HTS; Fluorescent RNA aptamer beads, quenching, flow cytometry; stronger effect = higher value; fluorescence change (kMESF span), kMESF (no concentration beside the values); 110 tested, under 10 active;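 active = compounds whose bead fluorescence drops by more than 37 kMESF across the dose range, marking them as dye quenchers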
FAM quench CP1: counter-screen for GRK2 aptamer inhibitors: fluorescent aptamer quenchers. 2,000 tested, under 10 active. Carboxyfluorescein RNA aptamer on beads, flow cytometry quenching; stronger effect = lower value. shares compounds with GRK2 aptamer HTS. fluorescence response (% of DMSO), % at 10 µM. AID 504580;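 active = compounds that quench the bead-bound fluorescent RNA probe, cutting fluorescence to under half of the solvent control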;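 note: counterscreen run without GRK2 so only probe quenching by compound is measured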
GRK2 CP2: GRK2 aptamer-displacing inhibitors, hit retest, confirmation, biochemical, cherry pick 2, bead flow cytometry; shares compounds with GRK2 aptamer HTS; bead-bound GRK2, FAM-aptamer displacement; inhibition of aptamer binding, % at 10 µM; 360 tested, under 10 active; AID 504782, 2011;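 active = inhibition of aptamer binding above 40%, about triple the noise seen with nonglowing compounds, on plates passing quality control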;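 note: negative values mostly come from compounds that fluoresce themselves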
FAM quench SP: counter-screen for GRK2 binding hits: quenchers of fluorescent RNA aptamer; shares compounds with GRK2 aptamer HTS; carboxyfluorescein RNA aptamer beads, flow cytometry quenching; stronger effect = lower value; fluorescence response vs DMSO, % at 10 µM; 360 tested, under 10 active; AID 588494;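 active = response vs DMSO under 50%, meaning signal dropped by over half, treated as fluorescence quencher; inconclusive = no clear call, values can overlap the other calls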;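 note: labelled aptamer on streptavidin beads without GRK2 as a quench counter-screen; 100% = bead fluorescence of DMSO wells and lower means quenching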
The depositor's hits bear a star; i = inactive; u = inconclusive; x = not tested or not shown. Most compounds without a hit are left out; they make up all but 1.9% or so of the library. Unless noted, the rule behind the calls is not given here.

SMILES | PABP polyA inh | PABP1 MLLE inh | PERK inhibitor | GRK2 aptamer HTS | eIF4H inh | GRK2 inh confirm | FAM quench CP1 | others
CC1(C)CC2CCC(O)C2C(CCO)N1 (centres undefined) | x | 10.7 | x | x | x | x | x
CN1CCN(C(=O)O[C@H]2c3nccnc3C(=O)N2c2ccc(Cl)cn2)CC1 | -10.2 | -6.2 | x | 0.0 | -7.0 | x | x
O=C1c2cccc3cccc(c23)C(=O)N1/N=C/c1c(O)n(-c2ccccc2)c(=O)[nH]c1=O | u | 6.0 | 0.3 | 62.0* | u | 8.4 | 97.5
Cc1ccc(OCCn2cccc2/C=C2/C(=O)NC(=O)N(Cc3ccco3)C2=O)cc1 | 20.7 | -16.5 | -0.5 | 2.0 | 46.6 | 3.5 | 94.0
Oc1c(Cl)cccc1Cc1cc(Cl)cc(Cl)c1O | x | 7.9 | x | x | x | x | x
Cc1nc2c(=O)n(C)c(=O)nc-2n(C)n1 | 4.9 | 7.6 | -1.2 | 41.0* | 5.2 | 62.5* | 92.3 | Aptamer quench 1=7.6
Cc1cc(/C=C2\C(=O)NC(=O)N(Cc3ccccc3Cl)C2=O)c(C)n1-c1ccc(C(=O)O)cc1 | u | -60.9 | 0.8 | 77.0* | u | 30.9 | 98.9
COC(=O)C1=C(c2cccc(OCc3ccccc3)c2)C[C@@H]2CC[C@H]1N2C(=O)NCCc1ccc(F)cc1 | x | 11.1 | x | 98.0* | x | 1.4 | 103.8
CCN(CCCl)c1cc(CN(C)C)cc(NC(=O)c2ccc(C(=O)Nc3cc(CN(C)C)cc(N(CC)CCCl)c3)cc2)c1 | x | -13.1 | x | x | x | x | x
O=c1[nH]c(CN2CCNCC2)nc2ccccc12 | -9.9 | -3.5 | -0.2 | 1.0 | 9.3 | x | x | GRK2 CP2=i;FAM quench SP=101.0
O=C1NC(=O)N(Cc2ccco2)C(=O)/C1=C/C=C/c1ccco1 | u | -86.2 | 1.6 | 0.0 | u | 20.1 | 94.7
C=CCN1CC[C@]23c4c5ccc(O)c4OC2C(O)CC[C@@]3(O)[C@H]1C5 (some centres undefined) | x | -0.9 | x | 0.0 | x | x | x
Cn1cc(C(=O)OCC(=O)NC2(C#N)CCCCC2)c2ccccc21 | x | 7.1 | x | x | x | x | x
Cc1ccccc1OP(N)(=O)Oc1ccccc1C | 4.4 | -2.5 | 0.7 | 52.0* | -2.7 | -1.3 | 99.8
Cc1cc(/C=C2\C(=O)NC(=O)N(Cc3ccco3)C2=O)c(C)n1-c1ccc(C(=O)O)cc1 | 13.6 | -48.1 | 1.0 | 10.0 | 41.2 | x | x
CCN1CCN(S(=O)(=O)c2ccc(Cl)c(C(=O)Nc3ccc(C(=O)N(CC)CC)cc3)c2)CC1 | x | -118.6 | x | 3.0 | x | x | x
Cc1cc(/C=C2\C(=O)NC(=O)N(Cc3ccco3)C2=O)c(C)n1-c1ccc(O)cc1 | 31.1 | -16.9 | -0.2 | 3.0 | 81.0 | x | x
CCNC(=O)[C@H]1O[C@@H](n2cnc3c(N)ncnc32)[C@H](O)[C@@H]1O | -0.3 | -3.2 | 1.4 | 30.0 | -2.1 | 0.2 | 101.0
COC(=O)C1=C(c2c(C)noc2C)C[C@@H]2CC[C@H]1N2C(=O)N1CCCC1 | x | -9.8 | x | 0.0 | x | x | x
CC1(O)CCN2C(=O)CCc3cccc1c32 (centres undefined) | x | 27.3 | x | 41.0* | x | -3.7 | 102.6
CCOC(=O)C1CCN(/C=C2/C(=O)NC(=O)N(Cc3ccco3)C2=O)CC1 | 33.1 | -20.8 | 1.2 | 82.0* | -31.2 | 35.1 | 97.8
CCc1ccc(N2C(=O)NC(=O)/C(=C\c3cc(C)n(-c4cc(C(=O)O)cc(C(=O)O)c4)c3C)C2=O)cc1 | 16.3 | 4.2 | x | 58.0* | 43.7 | 5.6 | 88.7
CN1CCN(Cc2nc3ccccc3c(=O)[nH]2)CC1 | -14.0 | -12.7 | -0.1 | 1.0 | -6.6 | x | x
COC(=O)C1=C(c2c(C)noc2C)C[C@@H]2CC[C@H]1N2C(=O)NCCO | x | -1.8 | x | 75.0* | x | -2.6 | 93.8
Cc1ccc(-n2c(C)cc(/C=C3/C(=O)NC(=O)N(Cc4ccco4)C3=O)c2C)cc1 | -14.7 | -11.6 | 0.4 | 13.0 | u | x | x
CC(CC(C)(C)N1CC1)=NNC(=O)Nc1cccc2ccccc12 | x | 1.9 | x | x | x | x | x

High-throughput results (PubChem BioAssay)
